# Results filed as inconclusive are left out. A number with no mark means an inactive call. Active and inactive are the calls of the source. Calls follow the shape of the dose curve; as a rule, active = well fitted inhibition curve with a large enough effect; inconclusive = small, poorly fitted or top-dose-only effect; inactive = flat fitted curve, though single readings scatter.
# Tested on: HEK293
# Assay: Cytotoxic Profiling of Annotated Libraries Using Quantitative High-Throughput Screening (AID 1296008); also: nearly all actives have a fitted effect of over 60% in size
# Settings: Five cell lines viability, CellTiter-Glo ATP luminescence, 48-72 h; max response: hits give low values
# Summary of the method: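 Cytotoxicity was measured as CellTiter-Glo ATP luminescence, read after 10 min at room temperature. Compound treatment of the cells lasted 48 or 72 hr at 37 degrees Celsius in a qHTS format.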
# % is scaled to controls: 0 for no effect and ±100 for the full control effect; potency is read from the fitted curve at half-maximal effect.
Structure (SMILES),max response [%],Potency
Oc1ccc2c(-c3c(-c4ccccn4)nn4c3CCC4)ccnc2c1,-21.7,
C=C1C(=O)O[C@@H]2CC(C)=C([C@@H](C)CCCOC(C)=O)[C@@H](O)[C@H]12,1.32,
COC(=O)c1[nH]c(=O)c2ccccc2c1-c1ccc[nH]1,,20.6 µM (active)
C[C@@H]1O[C@@H](O[C@@H]2[C@@H](O)[C@H](O[C@H]3[C@H](O[C@H]4CC[C@@]5(C)C(CC[C@]6(C)C5CC=C5[C@@H]7CC(C)(C)CC[C@]7(C(=O)O[C@@H]7O[C@H](CO)[C@@H](O)[C@H](O)[C@H]7O)CC[C@]56C)C4(C)C)O[C@H](C(=O)O)[C@@H](O)[C@@H]3O)OC[C@H]2O)[C@H](O)[C@H](O)[C@H]1O (stereo not given in full),-0.54,
CC1(C)O[C@H]2CC(=O)OC[C@@]23C1=C(O)C(=O)[C@]1(C)C3CC[C@@]2(C)[C@H](c3ccoc3)OC(=O)[C@H]3O[C@]321 (stereo not given in full),1.52,
CC1(C)CC[C@]2(C(=O)O)CC[C@]3(C)C(=CCC4[C@@]5(C)C[C@@H](O)[C@H](O)[C@@](C)(CO)C5CC[C@]43C)C2C1 (stereo not given in full),2.88,
C[C@@H]1O[C@@H](O[C@H]2[C@H](O[C@H]3[C@H](O[C@H]4CC[C@@]5(C)C(CC[C@]6(C)C5CC=C5[C@@H]7CC(C)(C)C[C@@H](O)[C@]7(C)CC[C@]56C)[C@@]4(C)CO)O[C@H](C(=O)O)[C@@H](O)[C@@H]3O)O[C@H](C(=O)O)[C@H](O)[C@@H]2O)[C@H](O)[C@H](O)[C@H]1O (stereo not given in full),-6.47,
Cc1sc(C)c(C(=O)NC2(c3ccc(C(=O)O)cc3)CC2)c1Cc1ccc(C(F)(F)F)cc1,-5.46,
N#Cc1cccc(-c2nc(-c3cccnc3)no2)c1,-8.6,
O=C(O)Cn1nnc(-c2ccc(CN(CCCCOc3ccc(CN4CCCC4)cc3)CCc3ccccc3)cc2)n1,-0.898,
C/C(=C/CO)CC[C@H]1[C@]2(C)C[C@H](O)CC(C)(C)[C@H]2CC[C@]1(C)O,4.37,
O=C(/C=C/c1ccc(O)cc1)OCC1OC(O)C(OC2OC(CO)C(O)C(O)C2O)C(O)C1O (stereo not given),-3.95,
CC1(C)C(=O)CCC2(C)C1C(O)C=C1COC(=O)C12O (stereo not given),-3.58,
C=C(CCO)C(=O)OCC1OCC(OC(=O)C(=C)CCO[C@@H]2O[C@H](CO)[C@@H](O)[C@H](O)[C@H]2O)C(O)C1O (stereo not given in full),0.294,
CC1=C2C[C@H]3OC(=O)[C@H](O)[C@@]4(O)[C@@H](C)[C@@H](O)[C@H](O)C([C@@]2(C)[C@H](O)[C@@H](O)C1)[C@@]34C (stereo not given in full),-1.6,
COc1ccnc2[nH]cc(C(=O)C(=O)N3CCN(C(=O)c4ccccc4)CC3C)c12 (stereo not given),-0.0222,
OC[C@@]1(O)CO[C@@H](OC[C@H]2O[C@@H](OCc3ccccc3)[C@H](O)[C@@H](O)[C@@H]2O)[C@@H]1O,2.46,
COc1ccc(/C=C/C(N)=O)cc1OC,3.65,
CC(=O)OC(C)C(C)(O)C(=O)O[C@@H]1CC[C@]2(C)CC(=O)C(=C(C)C)C[C@H]2[C@]1(C)OC(C)=O (stereo not given in full),0.4,
N[C@@H](CC(=O)Nc1ccc(Oc2cc(F)c(F)cc2Br)cc1)C(=O)O,-28.9,
CC(=O)OC1C(CO)OC(O[C@H]2[C@H](OC(=O)[C@]34CCC(C)(C)C[C@H]3C3=CCC5[C@@]6(C)CC[C@H](O[C@@H]7O[C@H](C(=O)O)[C@@H](O)[C@H](O[C@@H]8OC[C@@H](O)[C@H](O)[C@H]8O)[C@H]7O[C@@H]7O[C@H](CO)[C@H](O)[C@H](O)[C@H]7O)[C@@](C)(C=O)C6CC[C@@]5(C)[C@]3(C)C[C@H]4O)O[C@H](C)[C@H](OC3OC(C)C(OC4OCC(O)C(O)C4O)C(O)C3O)[C@@H]2O)C(O)C1O (stereo not given in full),-1.35,
O=C(Nc1ccccc1)Nc1ccc(-c2ccc(C(=O)C3CCCC3C(=O)O)cc2)cc1 (stereo not given),-9.05,
Cn1c2ccc(NC(=O)c3ccccc3)cc2c(=O)n2nc(C(=O)O)cc12,-1.26,
C[C@@H]1CCC2C(C)(C)[C@H](O)[C@H](O)C[C@]2(C)[C@@]12Cc1c(O)cc3c(c1O2)CN(CCCC(=O)O)C3=O (stereo not given in full),-1.57,
CC(C)=CCC[C@@](C)(O)[C@H]1CC[C@]2(C)[C@@H]1[C@H](O)CC1[C@@]3(C)CC[C@H](O[C@@H]4O[C@H](CO)[C@@H](O)[C@H](O)[C@H]4O[C@@H]4O[C@H](CO)[C@@H](O)[C@H](O)[C@H]4O)C(C)(C)[C@@H]3CC[C@]12C (stereo not given in full),1.62,
